The results in this text go back to PubChem BioAssay (NCATS).

A number with no mark means an inactive call. No rule for the calls is given here.
Potency is read from the fitted curve at half-maximal effect.

The subject of the experiment is HIV-1 nucleocapsid protein NCp7 (binding to TG oligonucleotide). The experiment is described as follows: HIV Nucleocapsid (AID 346).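 Also: potency is for inhibitors that block NC binding and lower polarization.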 Particulars: HIV-1 NC / fluorescein-TGTGTGTG probe, fluorescence polarization. In short, it runs like this: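 Fluorescence polarization binding of 100 nM HIV-1 NC to 10 nM fluorescein-labelled TG4xF oligonucleotide. Buffer was Hepes pH 7.5 with 250mM NaCl, 1uM ZnCl2, TCEP and 2-mercaptoethanol. Compounds were incubated 1 hr at room temperature before the read.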
(In general: Polarisation of emitted light reports the rotation of a fluorescent probe.)
Regarding `Cc1cccc(CNc2cc(-c3ccccc3Cl)ncn2)c1`, the Potency is more than 20 µM.
Next, `N#CCCn1c(=O)c(CCc2ccccc2)nc2cnc(N3CCOCC3)nc21`: more than 20 µM.
To `O=C(Nc1cccc(F)c1)N1CC[C@@]2(CCCN(C(=O)c3cnccn3)C2)C1` belongs more than 20 µM.
Next, `COc1ccccc1CCn1c(=O)cnc2cncnc21`: more than 20 µM.
Turning to `O=c1c(CCc2ccccc2)nc2cnc(Oc3ccccc3)nc2n1C[C@H]1CCCO1`, the Potency was more than 20 µM.
Take `COc1cccc(Cn2c(=O)c(CCc3ccccc3)nc3cnc(N4CCOCC4)nc32)c1`: the Potency was more than 20 µM.
Turning to `Cc1noc(C)c1-c1nccc(NCCN2CCOCC2)n1`, the Potency is more than 20 µM.
For the compound `O=C(c1cnccn1)N1CCC2(CC1)CCN(c1ccccc1)CC2`, the Potency is more than 20 µM.
Next, `CN(Cc1ccco1)c1cc(-c2cccc(C#N)c2)ncn1`: more than 20 µM.
As for `O=c1c(-c2ccc(Cl)cc2)nc2cnc(N3CCNCC3)nc2n1Cc1ccc(F)cc1`, the Potency was more than 20 µM.
For the compound `O=C(c1cc(C(F)(F)F)cc(C(F)(F)F)c1)N1CCC[C@@]2(CCN(Cc3ccccc3)C2)C1`, the Potency was more than 4 µM.
Consider `Cc1noc(C)c1-c1nc(N2CCN(C)CC2)c2ccccc2n1`, for which the Potency is more than 20 µM.
As for `O=C(Nc1cccc(F)c1)N1CCCC2(CCN(C(=O)c3cccc(F)c3)CC2)C1`, the Potency was more than 20 µM.
To `COc1ccc(CNc2ncnc3ccc(-c4c(C)noc4C)cc23)c(OC)c1` belongs more than 20 µM.
Next, `COc1ccccc1CNc1ccnc(-c2ccc3c(c2)OCO3)n1`: more than 20 µM.
